# Source: PubChem BioAssay
# “And” between values parts separate entries of the source, which are not always exact repeats. Identical values can stand only once. Results filed as inconclusive are left out. The source made the active and inactive calls. Unless noted, no stated cut-off is given here; in the data, active means inhibition above about 80%; inactive means the rest.
# What was measured:
# [1] = reducers of polyQ inclusions in PC12 cells, cell-based, NGF-treated PC12, GFPQ80 (AID 1614); details: PC12 NGF-treated GFP-polyQ80 inclusion reduction;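 further: lower means fewer inclusions and 0 means no inclusions at all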
# [2] = hESC survival regulators, cell-based (AID 493140; call rule not given here;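 further: cells exposed to compounds for four days before counting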); details: human embryonic stem cell survival screen; stronger effect = higher value
# [3] = system: Hepatitis C virus NS3 helicase; test: HCV NS3 helicase inhibitors, primary screen, biochemical, fluorescence polarization, LOPAC1280 library (AID 687035; in the data active means inhibition above about 37%); details: Purified HCV NS3 helicase, Cy5-dT15 ssDNA binding fluorescence polarization; stronger effect = higher value; concentration not given here
# [4] = Cy5 fluorescence quenching or enhancement artefacts, artefact control for HCV NS3 helicase inhibitor project, biochemical, LOPAC1280 (AID 687037; call rule not given here); details: Cy5-DNA-NS3h complex fluorescence interference counterscreen
# [5] = growth inhibition of DIPG glioma cells, dose response, cell-based, SU-DIPG-XVII, MIPE5.0, CellTiter-Glo, qHTS (AID 1347060; cut-off not given, nearly all actives have AC50 up to about 26 µM); details: SU-DIPG-XVII viability, CellTiter-Glo ATP luminescence
# [6] = growth inhibition of DIPG glioma cells, dose response, cell-based, SU-DIPG-XIII, MIPE4.0, CellTiter-Glo, qHTS (AID 1347061; cut-off not given, nearly all actives have AC50 up to about 37 µM;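 further: cells exposed to compound for 48 hours before readout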); details: SU-DIPG-XIII viability, CellTiter-Glo ATP luminescence
# [7] = growth inhibition of DIPG glioma cells, dose response, cell-based, JHH-DIPG-1, MIPE4.0, CellTiter-Glo, qHTS (AID 1347062; cut-off not given, nearly all actives have AC50 up to about 27 µM); details: JHH-DIPG-1 viability, CellTiter-Glo ATP luminescence
# [8] = growth inhibition of DIPG glioma cells, dose response, cell-based, SU-DIPG-IV, MIPE4.0, CellTiter-Glo, qHTS (AID 1347063; cut-off not given, nearly all actives have AC50 up to about 30 µM;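 further: compound exposure lasted 48 hours before the viability readout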); details: SU-DIPG-IV viability, CellTiter-Glo ATP luminescence
# [9] = viability loss in pontine glioma line – cell-based, SU-DIPG-XXV, MIPE5.0, CellTiter-Glo, qHTS, dose response (AID 1347065; cut-off not given, nearly all actives have AC50 up to about 26 µM;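 further: cells exposed to compound for 48 hours before ATP readout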); details: CellTiter-Glo ATP luminescence
# [10] = JHH-DIPG-1 glioma cell viability, MIPE5.0 library, CellTiter-Glo luminescence, qHTS (AID 1347067; cut-off not given, nearly all actives have AC50 up to about 26 µM;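 further: cells exposed to compound for 48 hours before readout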); details: JHH-DIPG-1 glioma viability, CellTiter-Glo ATP luminescence
# [11] = SU-DIPG-XXV glioma cell viability, MIPE5.0 library, qHTS (AID 1347068; cut-off not given, nearly all actives have IC50 up to about 30 µM)
# [12] = phospholipid biosynthesis inhibitors in animal cells, primary screen, cell-based, LOPAC library, screen 4 (AID 1347384; call rule not given here); details: phospholipid biosynthesis inhibition screen, at 10 µM
# [13] = HDN33 neuroblastoma growth inhibition, cell-based, chromothripsis tumors, cisplatin or BGB combos (AID 1671450); details: HDN33 neuroblastoma cells, stronger effect = higher value;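 further: cells exposed to compound for four days; 0% = vehicle DMSO and 100% = cell killing by high DMSO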
# [14] = LFS_MB_1R medulloblastoma cell growth inhibition, synergistic combos for chromothripsis tumors, cisplatin or BGB combos (AID 1671452); details: LFS_MB_1R medulloblastoma cells, stronger effect = higher value;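 further: cells exposed for 96 hours before readout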
# [15] = HTB85 osteosarcoma cell growth inhibition, synergistic combos for chromothripsis tumors, BGB or cisplatin IC20 combos (AID 1671453); details: HTB85 osteosarcoma cells, drug combinations, stronger effect = higher value;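 further: cells exposed for 96 hours before readout; 0% = vehicle DMSO and 100% = high DMSO killing control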
# [16] = MDA-MB-436 breast carcinoma cell growth inhibition, synergistic combos for chromothripsis tumors, BGB or cisplatin combos (AID 1671458; call rule not given here;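 further: cells exposed for 96 hours; 0% = vehicle DMSO and 100% = killing by high DMSO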); details: MDA-MB-436 breast carcinoma growth inhibition, drug combinations, stronger effect = higher value
# [17] = growth inhibition of BT084 medulloblastoma cells, cell-based, ICGC_MB145, cisplatin and BGB IC40 combos (AID 1671461); details: drug combinations, stronger effect = higher value;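 further: cells exposed to drugs for 96 hours; 0% = vehicle DMSO and 100% = high DMSO full killing control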
# [18] = growth inhibition of RCMB18 medulloblastoma cells, cell-based, cisplatin and BGB IC40 combos (AID 1671462); details: stronger effect = higher value;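 further: cells exposed to compound for four days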
# [19] = growth inhibition of CRL1545 osteosarcoma cells, cell-based, cisplatin and BGB IC20 combos (AID 1671464); details: stronger effect = higher value;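 further: cells exposed to compound for 96 hours before readout; 0% = vehicle DMSO and 100% = high DMSO killing control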
# [20] = SU-DIPG-VI glioma cell viability, MIPE4.0 library, CellTiter-Glo luminescence, qHTS (AID 1347066; cut-off not given, nearly all actives have AC50 up to about 30 µM;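 further: cells exposed to compound for 48 hours before readout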); details: CellTiter-Glo ATP luminescence
# [21] = measured here: with BGB IC20 combination, at 0.5 µM
# [22] = measured here: with cisplatin IC20 combination, at 0.5 µM
# [23] = measured here: combination with cisplatin, at 0.5 µM
smiles,measurement,setting,value
Nc1nc2c(ncn2COCCO)c(=O)[nH]1,inclusion score,[1],2
same,survival,[2],18.2 (inactive)
same,inhibition,[3],-2% (inactive)
same,fluorescence ratio (interference),[4],1 (inactive)
same,outcome,[5],inactive
same,outcome,[6],inactive
same,outcome,[7],inactive
same,outcome,[8],inactive
same,outcome,[9],inactive
same,outcome,[10],inactive
same,outcome,[11],inactive
same,outcome,[12],inactive
same,inhibition,"[13]; BGB combo, at 5 µM",-39.6% and -25.3%
same,inhibition,[13]; at 0.5 µM,-44.3% (inactive) and -13.8% (inactive)
same,inhibition,"[13]; cisplatin combo, at 5 µM",-30.4% and 3.02%
same,inhibition,[13]; [21],-44% and -16%
same,inhibition,[13]; [22],-44.9% and -2.15%
same,inhibition,"[13]; single agent, at 5 µM",-49.5% and 10.3%
same,inhibition,[14]; at 0.5 µM,-33.9% (inactive) and -12.8% (inactive)
same,inhibition,"[14]; measured here: combination with BGB IC40, at 0.05 µM",-30% and -19.3%
same,inhibition,[14]; [23],-22.8% and -6.62%
same,inhibition,"[14]; measured here: combination with cisplatin, at 5 µM",-40.1% and -62.2%
same,inhibition,[15]; at 0.5 µM,-30.1% (inactive) and -6.85% (inactive)
same,inhibition,"[15]; measured here: with BGB IC20, at 0.5 µM",-40.8% and -11.5%
same,inhibition,"[15]; measured here: with BGB IC20, at 5 µM",-33.7% and -9.07%
same,inhibition,"[15]; measured here: with cisplatin IC20, at 0.5 µM",-27.1% and -11.3%
same,inhibition,"[15]; measured here: with cisplatin IC20, at 5 µM",-43.1% and -41.4%
same,inhibition,"[15]; single agent, at 5 µM",-42.6% and 2.37%
same,inhibition,[16]; at 0.5 µM,-28.5% (inactive) and -3.5% (inactive)
same,inhibition,"[16]; measured here: BGB combination, at 0.5 µM",-28% and -11%
same,inhibition,"[16]; measured here: BGB combination, at 5 µM",-21.3% and -10.7%
same,inhibition,"[16]; measured here: cisplatin combination, at 0.5 µM",-47.5% and -0.282%
same,inhibition,"[16]; measured here: cisplatin combination, at 5 µM",-36.3% and -17.4%
same,inhibition,[17]; at 0.5 µM,-21.3% (inactive) and -1.95% (inactive)
same,inhibition,"[17]; cisplatin combination, at 0.5 µM",-12.5% and -17.2%
same,inhibition,"[17]; cisplatin combination, at 5 µM",-6.79% and -8.03%
same,inhibition,"[17]; measured here: BGB IC40 combination 0.05 uM, at 0.05 µM",-1.08% and -21.3%
same,inhibition,"[17]; single agent, at 5 µM",-0.642% and -9.5%
same,inhibition,[18]; at 0.5 µM,-24.6% (inactive) and -1.99% (inactive)
same,inhibition,"[18]; cisplatin combo, at 5 µM",-16.8% and -20.6%
same,inhibition,"[18]; measured here: BGB IC40 combination, at 0.05 µM",-28.4% and 4.2%
same,inhibition,[18]; [23],-35.4% and 12.7%
same,inhibition,"[18]; single agent, at 5 µM",-21.5% and -6.99%
same,inhibition,[19]; at 0.5 µM,-37.7% (inactive) and -21.2% (inactive)
same,inhibition,[19]; [21],-17.4% and -24.8%
same,inhibition,[19]; [22],-51.3% and -21.4%
same,inhibition,"[19]; single agent, at 0.05 µM",-59.2% and 3.53%
same,inhibition,"[19]; single agent, at 5 µM",-38.1% and -22.9%
CN1C(C(=O)Nc2ccccn2)=C(O)c2ccccc2S1(=O)=O,inclusion score,[1],2
same,survival,[2],20 (inactive)
same,inhibition,[3],-1% (inactive)
same,fluorescence ratio (interference),[4],1 (inactive)
same,outcome,[5],inactive
same,outcome,[6],inactive
same,outcome,[7],inactive
same,outcome,[9],inactive
same,outcome,[20],inactive
same,outcome,[10],inactive
same,outcome,[11],inactive
same,outcome,[12],inactive
